Active and inactive are the calls of the source. Unless noted, no rule for the calls is given here.
How the values were obtained:
[1] = A549 cell viability effects, profiling panel, calcein-AM fluorescence, 48 h, basal (AID 1162); details: higher = more signal; also: test concentration not given here
[2] = adipocyte viability effects, profiling panel, cell-based, 3T3-L1 adipocytes, calcein-AM fluorescence, 48 h, basal (AID 1163); details: 3T3-L1 adipocytes viability, higher = more signal; also: test concentration not given here
[3] = HepG2 cell viability effects, profiling panel, calcein-AM fluorescence, 48 h, basal (AID 1164); details: higher = more signal; also: test concentration not given here
[4] = MM1S cell viability effects, profiling panel, calcein-AM fluorescence, 48 h, basal (AID 1165); details: higher = more signal;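 also: viability of MM1S multiple myeloma cells under basal unstimulated conditions; test concentration not given here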
[5] = basal RPMI8226 viability, no added stimulus, profiling panel, cell-based, calcein-AM fluorescence, 48 h, PK04 Diversity Set (AID 1166); details: RPMI8226 myeloma viability, higher = more signal;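 also: cells grown under basal conditions without added stimulus; test concentration not given here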
[6] = basal HepG2 mitochondrial membrane potential changes, profiling panel, cell-based, JC-1 fluorescence, 24 h, 100 nL compound (AID 1167); details: higher = more signal; also: test concentration not given here
[7] = basal 3T3-L1 adipocyte mitochondrial potential changes, profiling panel, cell-based, JC-1 fluorescence, 3T3-L1 adipocytes, 24 h, 100 nL compound (AID 1168); details: JC-1 mitochondrial fluorescence, higher = more signal, called active from +8 up or from −8 down; also: test concentration not given here
[8] = basal RPMI8226 mitochondrial membrane potential changes, profiling panel, cell-based, JC-1 fluorescence, 24 h, 100 nL compound (AID 1169); details: RPMI8226 myeloma, JC-1 mitochondrial potential fluorescence, higher = more signal; also: test concentration not given here
[9] = basal MM1S mitochondrial membrane potential changes, profiling panel, cell-based, JC-1 fluorescence, 24 h, 100 nL compound (AID 1170); details: higher = more signal; also: test concentration not given here
[10] = A549 lung cancer cell viability effects, profiling panel, resazurin fluorescence, 24 h, PK04 Diversity Set (AID 1171); details: higher = more signal, called active from +8 up or from −8 down; also: test concentration not given here
[11] = HepG2 liver cancer cell viability effects, profiling panel, resazurin fluorescence, 24 h, PK04 Diversity Set (AID 1172); details: higher = more signal; also: test concentration not given here
[12] = basal S. cerevisiae growth modulation, no modifier, primary screen, OD600, strain BY4716, 24 h, basal condition (AID 1173); details: OD600, 24 h, higher = more signal, called active from +8 up or from −8 down
[13] = MM1S myeloma cell viability, profiling panel, resazurin fluorescence, basal, 24 h, PK04 Diversity Set (AID 1174); details: higher = more signal, called active from +8 up or from −8 down;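 also: MM1S multiple myeloma cell line; test concentration not given here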
[14] = biological target: Dihydroorotate dehydrogenase (quinone), mitochondrial (Plasmodium falciparum (isolate 3D7)) (UniProt Q08210); experiment: PfDHODH enzyme inhibitors, primary screen, biochemical, C-terminal His tag, absorbance 600 nm (AID 1175); details: DCIP absorbance 600 nm, higher = more signal, called active from +8 up or from −8 down;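 also: recombinant parasite enzyme with a five histidine tag at its C terminus; test concentration not given here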
[15] = P. aeruginosa biofilm formation inhibitors, primary screen, strain PAO1, LB-PBS medium, absorbance 600 nm (AID 1176); also: test concentration not given here; details: P. aeruginosa PAO1 growth/biofilm, A600, 12 h; higher = more signal
[16] = S. cerevisiae RM11-1a growth modifiers, primary screen, strain RM11-1a, OD600, basal, 24 h (AID 1177); details: OD600, 24 h, higher = more signal, called active from +8 up or from −8 down;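 also: cultures grown under basal conditions with no added stressor; test concentration not given here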
[17] = E. coli acrAB mutant growth effects, primary screen, E. coli filamentation inducers, strain DRC39, OD650, 24 h (AID 1178); details: higher = more signal, called active from +8 up or from −8 down;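 also: growth measured as culture turbidity by optical density at 650 nm; test concentration not given here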
[18] = E. coli acrAB mutant growth effects, primary screen, E. coli filamentation inducers, strain DRC39, OD650, 48 h (AID 1179);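 also: screen aims at cell division blockers that make cells filament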; details: E. coli DRC39 delta-acrAB growth, higher = more signal, called active from +8 up or from −8 down
[19] = RPMI8226 myeloma cell viability, profiling panel, resazurin fluorescence, basal, 24 h, PK04 Diversity Set (AID 1180); details: higher = more signal;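 also: RPMI8826 multiple myeloma cell line at 5000 cells per well; test concentration not given here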
[20] = biological target: E3 ubiquitin-protein ligase XIAP (Homo sapiens) (UniProt P98170); experiment: XIAP binders, primary screen, biophysical, small-molecule microarray, fluorescence 635 nm (AID 1181); details: small-molecule microarray binding, higher = more signal;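 also: score merges 667 nm emission and signal to noise over triplicate slides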
Chain of E3 ubiquitin-protein ligase XIAP (Homo sapiens) (P98170 whole entry, looked up): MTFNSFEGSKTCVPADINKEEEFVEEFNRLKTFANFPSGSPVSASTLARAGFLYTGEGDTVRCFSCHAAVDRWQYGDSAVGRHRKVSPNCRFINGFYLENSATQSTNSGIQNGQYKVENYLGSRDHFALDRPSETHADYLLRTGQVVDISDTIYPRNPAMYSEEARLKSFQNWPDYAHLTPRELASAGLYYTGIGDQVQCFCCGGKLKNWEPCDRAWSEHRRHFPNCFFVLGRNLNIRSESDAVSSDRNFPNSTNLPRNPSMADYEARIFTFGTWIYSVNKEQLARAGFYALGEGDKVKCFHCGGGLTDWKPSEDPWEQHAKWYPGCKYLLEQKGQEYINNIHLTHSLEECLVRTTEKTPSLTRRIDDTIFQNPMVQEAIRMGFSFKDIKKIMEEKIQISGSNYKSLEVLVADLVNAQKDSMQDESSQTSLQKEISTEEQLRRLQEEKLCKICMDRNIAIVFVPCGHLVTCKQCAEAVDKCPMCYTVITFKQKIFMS

Chain of Dihydroorotate dehydrogenase (quinone), mitochondrial (Plasmodium falciparum (isolate 3D7)) (Q08210 whole entry, looked up): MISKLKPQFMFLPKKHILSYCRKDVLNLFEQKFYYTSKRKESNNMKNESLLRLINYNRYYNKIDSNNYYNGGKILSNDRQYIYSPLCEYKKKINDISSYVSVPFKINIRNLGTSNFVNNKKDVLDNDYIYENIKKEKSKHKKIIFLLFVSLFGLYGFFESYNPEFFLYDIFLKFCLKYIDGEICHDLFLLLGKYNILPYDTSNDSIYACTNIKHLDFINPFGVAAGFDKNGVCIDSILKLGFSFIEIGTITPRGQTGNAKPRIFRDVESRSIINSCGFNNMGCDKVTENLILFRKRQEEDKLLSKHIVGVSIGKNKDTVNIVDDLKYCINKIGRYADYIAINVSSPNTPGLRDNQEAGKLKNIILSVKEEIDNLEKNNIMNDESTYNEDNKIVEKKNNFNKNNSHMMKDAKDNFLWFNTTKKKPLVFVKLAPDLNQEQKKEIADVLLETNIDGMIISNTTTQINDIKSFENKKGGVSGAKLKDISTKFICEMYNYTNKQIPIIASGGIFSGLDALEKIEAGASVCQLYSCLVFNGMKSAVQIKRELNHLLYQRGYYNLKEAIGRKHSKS

| SMILES | z-score [1] | z-score [2] | z-score [3] | z-score [4] | z-score [5] | z-score [6] | z-score [7] | z-score [8] | z-score [9] | z-score [10] | z-score [11] | z-score [12] | z-score [13] | composite z-score [14] | z-score [15] | z-score [16] | z-score [17] | z-score [18] | z-score [19] | composite z-score [20] |
| --- | --- | --- | --- | --- | --- | --- | --- | --- | --- | --- | --- | --- | --- | --- | --- | --- | --- | --- | --- | --- |
| C=CCN1C(=O)[C@]2(O[C@H](CCn3cc([C@H](O)c4ccccc4)nn3)[C@@H]([Si](C)(C)c3ccc(OC)cc3)[C@@H]2C)c2cc(NC(=O)c3ccc(OC)cc3)ccc21 | 0.268 | 0.37 | -1.87 | -2.74 | -4.38 | 3.48 | 0.517 (inactive) | -1.17 | -1.39 | -2.43 (inactive) | -1.66 | -0.971 (inactive) | -3.65 (inactive) | 0.717 (inactive) | 1.59 (inactive) | 1.11 (inactive) | 0.517 (inactive) | 0.418 (inactive) | -3.68 | -0.02 |
| CC(C)(C)N1CC=CC23O[C@@H]4/C=C\CCCOC(=O)C4[C@H]2C(=O)N(CCCO)[C@@H]3C1=O (stereo not given in full) | -0.377 | 1.1 | 0.0723 | -0.112 | -0.0698 | -0.794 | 0.822 (inactive) | 0.233 | 0.229 | 0.114 (inactive) | 0.0873 | 0.111 (inactive) | 0.0928 (inactive) | -2.08 (inactive) | -0.236 (inactive) | -1.06 (inactive) | 0.0362 (inactive) | -0.205 (inactive) | -0.0182 | -0.0626 |
| O=C(NCCN1CCOCC1)[C@@H]1c2ccccc2C(=O)N(Cc2ccccc2C(F)(F)F)[C@H]1c1ccc(CO)cc1 | 1.9 | 0.783 | 0.893 | 0.561 | -0.588 | 2.59 | -0.0687 (inactive) | -0.335 | -0.109 | 1.94 (inactive) | 0.846 | -0.139 (inactive) | 1.17 (inactive) | -0.899 (inactive) | -0.342 (inactive) | -0.276 (inactive) | 0.394 (inactive) | 0.192 (inactive) | 1.44 | 0.0487 |
| CC(C)=C1C(=O)C(c2ccccc2)=C2CN3C(=O)N(CCc4ccccc4)C(=O)[C@]3(C)[C@H]21 | 0.559 | -0.342 | 0.302 | -2.06 | -3.46 | 1.87 | -1.43 (inactive) | -0.879 | -1.66 | -0.337 (inactive) | -0.823 | -0.0416 (inactive) | -1.56 (inactive) | -0.757 (inactive) | -0.0424 (inactive) | 0.119 (inactive) | -0.575 (inactive) | -0.456 (inactive) | -1.52 | 0.387 |
| COC(=O)[C@@]1(Cc2ccccc2)[C@H]2c3cc(C(=O)N4CCCC4)n(Cc4ccc(OC)c(OC)c4)c3C[C@H]2CN1C(=O)c1ccccc1 | 0.126 | 0.106 | -0.257 | -0.571 | -1.05 | 3.84 | 1.09 (inactive) | -0.73 | -0.52 | 0.613 (inactive) | 0.181 | 1.58 (inactive) | -0.466 (inactive) | 0.263 (inactive) | 0.0944 (inactive) | 1.72 (inactive) | -0.372 (inactive) | 0.352 (inactive) | -0.172 | 0.0589 |
| NCCCCCCNC(=O)[C@@H]1C[C@@H]2C(=O)N3CCC[C@H]3C(=O)N2[C@@H]1c1cccc(OCCO)c1 | 0.108 | 1.18 | -0.12 | 0.597 | 0.313 | 0.127 | 0.391 (inactive) | -0.675 | 0.468 | 0.999 (inactive) | 0.158 | -1.44 (inactive) | 0.711 (inactive) | 0.101 (inactive) | -1.23 (inactive) | -0.853 (inactive) | 0.699 (inactive) | 0.768 (inactive) | -0.0931 | -0.0172 |
| CC(C)C(O)C1C=CC2C(=O)NC(=O)C2N1Nc1ccccn1 (stereo not given) | -0.188 | 0.258 | 0.0775 | 0.253 | 0.11 | 0.119 | -1.28 (inactive) | 0.231 | -0.0451 | -1.05 (inactive) | -0.984 | 0.754 (inactive) | -1.69 (inactive) | 0.48 (inactive) | 0.612 (inactive) | 0.696 (inactive) | -1.03 (inactive) | 0.125 (inactive) | -1.23 | 0.106 |
| O=C1c2ccccc2[C@@]2(Cc3ccccc3N(Cc3ccccc3)C2=O)[C@H](c2ccc(CO)cc2)N1Cc1ccccc1Cl | -0.334 | 0.331 | -0.826 | -0.411 | 0.139 | 1.1 | -0.407 (inactive) | -0.972 | -0.316 | -0.166 (inactive) | 0.645 | 0.0388 (inactive) | 0.685 (inactive) | -3.2 (inactive) | -0.425 (inactive) | 0.0513 (inactive) | 0.134 (inactive) | 0.86 (inactive) | 0.694 | 0.147 |
| C=C(CCCC)/C(=C/C[C@H](OC(=O)c1ccncc1)c1cccc(OCCO)c1)c1cnc2ccccc2c1 | 1.35 | -0.893 | 0.0815 | -3.37 | -2.3 | 0.99 | -1.16 (inactive) | -0.817 | -0.718 | 0.588 (inactive) | -0.0769 | 0.527 (inactive) | -0.737 (inactive) | -2.67 (inactive) | 0.236 (inactive) | -0.364 (inactive) | -0.566 (inactive) | -0.635 (inactive) | -0.82 | 0.291 |

Source: PubChem BioAssay
